# Reference: PubChem BioAssay (Tox21)
# “And” between values parts separate entries of the source, which are not always exact repeats. Equal values may be shown once. Inconclusive results are not listed. Entries that show only a call come without a potency. A structure can be active in one record and inactive in another. The source made the active and inactive calls. Unless noted, the call rests on the fitted dose curve.
# Experiment: qHTS assay to identify small molecule agonists of the hypoxia (HIF-1) signaling pathway - cell viability counter screen (AID 1224844); further: nearly all actives have a fitted effect of over 50% in size; further: potency means the concentration at half of the fitted maximal effect
# Conditions: HRE-bla ME-180 viability, CellTiter-Glo luminescence, 17 h; series mostly up to 76.8 µM
# Method in brief: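 Cytotoxicity was measured in parallel with the HRE-driven beta-lactamase readout: after 17 hrs of compound exposure at 37C, HRE-bla ME-180 cells received CellTiter-Glo and luminescence was recorded 30 min later.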
row,SMILES,Potency
1,C[C@]12C=CC3=C4CCC(=O)C=C4CC[C@H]3[C@@H]1CC[C@@H]2O,inactive
2,CC[N+]1(C)CCCC(OC(=O)C(O)(c2ccccc2)c2ccccc2)C1 (centres undefined),inactive
3,OCC1CO1 (centres undefined),inactive
4,[Cl-].[Cl-].[Hg+2],43.5 µM (active)
5,C=CCN1C[C@H](C)N([C@H](c2ccc(C(=O)N(CC)CC)cc2)c2cccc(OC)c2)C[C@H]1C,inactive
6,O=P(OCC(Br)CBr)(OCC(Br)CBr)OCC(Br)CBr (centres undefined),inactive
7,C=CCSSCC=C,inactive
8,O=C(NCNC(=O)NC1C(=O)NC(=O)N1CO)NC1C(=O)NC(=O)N1CO (centres undefined),inactive
9,O=C(N/N=C/c1ccc([N+](=O)[O-])o1)c1cc([N+](=O)[O-])cc([N+](=O)[O-])c1O,inactive
10,O=[N+]([O-])O[C@H]1CO[C@H]2[C@@H]1OC[C@H]2O[N+](=O)[O-],inactive
11,CCSCc1ccccc1OC(=O)NC,inactive
12,Nc1ccc2c(c1)Cc1ccccc1-2,inactive
13,OCCCl,inactive
14,O=C(O)C(F)(F)C(F)(F)C(F)(F)C(F)(F)C(F)(F)C(F)(F)C(F)(F)C(F)(F)F,8.71 µM (active)
15,NCCc1cc(O)c(O)cc1O,inactive
16,COc1ccc(C(=O)c2c(C)n(CCN3CCOCC3)c3ccccc23)cc1,inactive
17,C[C@H](N)[C@H](O)c1ccc(O)c(O)c1,inactive
18,C[C@]12CC[C@H]3[C@@H](CCC4=CC(=O)CC[C@@H]43)[C@@H]1CC[C@@H]2OC(=O)CCc1ccccc1,inactive

row,SMILES,Potency
1,C=C(Cl)Cl,inactive
2,CCC1(C2=NCCN2)Cc2ccccc2O1 (centres undefined),inactive
3,CCOC(=O)c1cn2nc(OP(=S)(OCC)OCC)cc2nc1C,inactive
4,Cc1nc(N(C)C)nc(OC(=O)N(C)C)c1C,inactive
5,CC(=O)NNc1ccccc1,inactive
6,C1CCNCC1,inactive
7,CC(Cc1ccccc1)NCc1ccccc1Cl (centres undefined),inactive
8,CCCCCCCCCCCC[N+](C)(C)CCOc1ccccc1,24.6 µM (active) and inactive
9,C#C[C@]1(O)CC[C@H]2[C@@H]3CCC4=CC(=O)CCC4=C3C=C[C@@]21CC,inactive
10,CCNC(=O)NC(=O)/C(C#N)=N/OC,inactive
11,CC(C)(C)OOC(C)(C)CCC(C)(C)OOC(C)(C)C,inactive
12,C[C@@H]1C[C@@H]([C@H](O)CC2CC(=O)NC(=O)C2)C(=O)[C@@H](C)C1,0.379 µM (active)
13,N#CC(C#N)=Cc1ccc(O)c(O)c1,inactive
14,CN(C)N,inactive
15,Cc1ccc(N)c(C)c1,inactive
16,CN1C[C@H](C(=O)N[C@]2(C)O[C@@]3(O)[C@@H]4CCCN4C(=O)[C@H](Cc4ccccc4)N3C2=O)C=C2c3cccc4[nH]cc(c34)C[C@H]21,24.7 µM (active) and 14.4 µM (active)
17,COP(=O)(OC)OC(Br)C(Cl)(Cl)Br (centres undefined),43.6 µM (active)
18,O=[N+]([O-])/C=C/c1ccccc1,24.9 µM (active) and 54.9 µM (active)

# Experiment: qHTS assay to identify small molecule agonists of H2AX (AID 1224845; active means well fitted activation curve with a large enough effect in the signal ratio in the repeat runs, not every such curve was filed as active; the % refers to the signal ratio; further: potency means the concentration at half of the fitted maximal effect)
# Conditions: CHO-K1 phospho-H2AX Ser139 HTRF, 3 h; series mostly up to 154 µM
# Method in brief: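 Wild-type CHO-K1 cells, plated overnight, exposed 3hr at 37C to 15 concentrations (0.76% DMSO final). Lysed, then HTRF anti-pH2AX (S139) cryptate and anti-H2AX-d2 antibodies, 24 hr room temperature; 665/620 nm emission read.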
row,SMILES,Potency
1,CC[N+]1(C)CCCC(OC(=O)C(O)(c2ccccc2)c2ccccc2)C1 (centres undefined),inactive
2,OCC1CO1 (centres undefined),inactive
3,[Cl-].[Cl-].[Hg+2],1.26 µM (active) and 1.42 µM (active)
4,C=CCN1C[C@H](C)N([C@H](c2ccc(C(=O)N(CC)CC)cc2)c2cccc(OC)c2)C[C@H]1C,inactive
5,O=P(OCC(Br)CBr)(OCC(Br)CBr)OCC(Br)CBr (centres undefined),inactive
6,O=C(NCNC(=O)NC1C(=O)NC(=O)N1CO)NC1C(=O)NC(=O)N1CO (centres undefined),inactive
7,O=C(N/N=C/c1ccc([N+](=O)[O-])o1)c1cc([N+](=O)[O-])cc([N+](=O)[O-])c1O,inactive
8,O=[N+]([O-])O[C@H]1CO[C@H]2[C@@H]1OC[C@H]2O[N+](=O)[O-],inactive
9,CCSCc1ccccc1OC(=O)NC,inactive
10,OCCCl,inactive
11,O=C(O)C(F)(F)C(F)(F)C(F)(F)C(F)(F)C(F)(F)C(F)(F)C(F)(F)C(F)(F)F,inactive
12,C[C@]12CC[C@H]3[C@@H](CCC4=CC(=O)CC[C@@H]43)[C@@H]1CC[C@@H]2OC(=O)CCc1ccccc1,inactive
13,C=C(Cl)Cl,inactive
14,CCC1(C2=NCCN2)Cc2ccccc2O1 (centres undefined),inactive
15,CCOC(=O)c1cn2nc(OP(=S)(OCC)OCC)cc2nc1C,inactive
16,Cc1nc(N(C)C)nc(OC(=O)N(C)C)c1C,inactive
17,C1CCNCC1,inactive
18,CC(Cc1ccccc1)NCc1ccccc1Cl (centres undefined),inactive
19,c1ccc2sc(SNC3CCCCC3)nc2c1,inactive
20,CCNC(=O)NC(=O)/C(C#N)=N/OC,inactive
21,CC(C)(C)OOC(C)(C)CCC(C)(C)OOC(C)(C)C,inactive
22,CN(C)N,inactive
23,Cc1ccc(N)c(C)c1,inactive
24,CCCCCCCCP(=O)(O)O,inactive
25,COP(=O)(OC)OC(Br)C(Cl)(Cl)Br (centres undefined),inactive
26,O=[N+]([O-])/C=C/c1ccccc1,20.1 µM (active)

# Experiment: qHTS assay to identify small molecule agonists of the hypoxia (HIF-1) signaling pathway (AID 1224846; active means well fitted activation curve with a large enough effect in the signal ratio in the repeat runs, not every such curve was filed as active; the % refers to the signal ratio)
# Conditions: HRE-bla ME-180 cells, beta-lactamase ratio, 17 h; series mostly up to 76.8 µM
# Method in brief: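 Compounds from the Tox21 10K library, dissolved in DMSO, are tested for induction of a hypoxia response element–controlled beta-lactamase reporter in ME-180 cells. Exposure lasts 17 hrs at 37C after a 5 hr settling period, followed by CCF4-AM FRET substrate.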
row,SMILES,outcome
1,C=CCSSCC=C,inactive
2,NCCc1cc(O)c(O)cc1O,inactive
3,CC(=O)NNc1ccccc1,inactive
4,C#C[C@]1(O)CC[C@H]2[C@@H]3CCC4=CC(=O)CCC4=C3C=C[C@@]21CC,inactive
5,c1ccc2sc(SNC3CCCCC3)nc2c1,inactive
6,C[C@@H]1C[C@@H]([C@H](O)CC2CC(=O)NC(=O)C2)C(=O)[C@@H](C)C1,inactive
7,N#CC(C#N)=Cc1ccc(O)c(O)c1,inactive
